# Source: PubChem (several laboratories)
# Hits are enriched below; roughly 0.74% of the tested compounds scored in any of these assays.
# DTT redox prof – compounds producing H2O2 with reducing agent – biochemical, NIH compound library profiling, artefact control for MLSCN library redox annotation, primary screen; DTT-dependent redox cycling H2O2, phenol red/HRP absorbance; 100% = 100 µM peroxide control, 0% = buffer; 0.03% of 200,000 active; AID 878, 2007; activation, % at 10 µM;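 active means activation of at least 50% relative to the plate's high and low controls in the primary single-dose screen; inactive means activation below 50%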;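 further: compound incubated with DTT at 0.8 mM final as the reducing agent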
# LYPLA1 counter – LYPLA1 inhibitors, primary screen, counter-screen for PME1 inhibitor project, biochemical, fluorescence polarization, FP-Rh probe ABPP. Acyl-protein thioesterase 1 (Homo sapiens), O75608. recombinant LYPLA1. inhibition, % at 5.9 µM. 0.16% of 320,000 active. AID 2174, 2009;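 active means inhibition above the mean of all tested compounds plus 3 SD, set per campaign, cut at about 14% in these data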;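 further: inhibitors block serine hydrolase probe labeling of LYPLA1 so polarization falls; 0% = enzyme with DMSO and 100% = wells lacking LYPLA1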
# p97 inhibitor – inhibitors of human p97 ATPase, primary screen, biochemical; 0.42% of 220,000 active; recombinant p97 ATPase, Kinase-Glo ATP luminescence, 3 h; inhibition, % at 8 µM; Transitional endoplasmic reticulum ATPase (Homo sapiens), P55072; AID 1481, 2009; in the data active means inhibition above about 15%;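 further: 0% = DMSO vehicle and 100% = wells lacking enzyme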
# Target sequence (P55072 whole entry, looked up): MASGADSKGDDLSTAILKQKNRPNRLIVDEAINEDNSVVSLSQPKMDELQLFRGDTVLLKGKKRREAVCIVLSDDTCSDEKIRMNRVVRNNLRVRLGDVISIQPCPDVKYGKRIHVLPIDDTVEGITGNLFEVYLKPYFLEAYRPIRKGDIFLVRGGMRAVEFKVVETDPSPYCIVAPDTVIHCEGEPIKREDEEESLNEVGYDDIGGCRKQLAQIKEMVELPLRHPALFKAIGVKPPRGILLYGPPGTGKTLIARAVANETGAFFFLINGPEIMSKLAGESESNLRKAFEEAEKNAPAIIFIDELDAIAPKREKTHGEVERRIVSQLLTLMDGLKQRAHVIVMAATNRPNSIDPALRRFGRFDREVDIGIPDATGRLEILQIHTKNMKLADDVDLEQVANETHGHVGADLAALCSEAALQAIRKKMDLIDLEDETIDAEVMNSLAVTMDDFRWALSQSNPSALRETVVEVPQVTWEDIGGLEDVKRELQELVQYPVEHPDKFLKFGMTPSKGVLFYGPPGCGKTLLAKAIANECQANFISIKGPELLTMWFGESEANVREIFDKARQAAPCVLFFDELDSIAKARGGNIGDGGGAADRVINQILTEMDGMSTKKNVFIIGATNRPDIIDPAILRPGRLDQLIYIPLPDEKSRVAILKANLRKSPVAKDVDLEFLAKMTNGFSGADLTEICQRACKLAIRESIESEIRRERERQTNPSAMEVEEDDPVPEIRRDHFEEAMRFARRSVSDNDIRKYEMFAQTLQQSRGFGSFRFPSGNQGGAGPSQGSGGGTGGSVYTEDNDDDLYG
# LYPLA2 counter – LYPLA2 inhibitors, primary screen, counter-screen for PME1 inhibitor project, biochemical, fluorescence polarization, FP-Rh probe ABPP; recombinant LYPLA2; Acyl-protein thioesterase 2 (Homo sapiens), O95372; 0.38% of 320,000 active; inhibition, % at 5.9 µM;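 active means inhibition above the screen-wide mean plus 3 SD, limit set per campaign, cut at about 26% in these data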;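 further: 0% = LYPLA2 with DMSO and 100% = wells lacking LYPLA2 enzyme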
# p97 inh conf – p97 ATPase inhibitors, retest, confirmation, biochemical. shares compounds with p97 inhibitor. AID 1517, 2009. inhibition, % at 8 µM. recombinant p97 ATPase, Kinase-Glo ATP luminescence. 44% of 760 active;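 active means percent inhibition of p97 ATPase above a set limit, the primary screen's mean plus 3 SD, cut at about 15% in these data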;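 further: 0% = DMSO wells and 100% = wells lacking p97 protein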
# Active calls of the source: *; nt = not tested or not shown; ! = not confirmed by another sample.
SMILES,DTT redox prof,LYPLA1 counter,p97 inhibitor,LYPLA2 counter,p97 inh conf
C/C(=N\NC(=O)c1cccc(F)c1)c1ccc(Br)s1,0.7,1.0,19.0*,7.0,1.8
CS(=O)(=O)c1ccc(C(=O)N2CCN(Cc3ccccc3)CC2)cc1,-0.2,2.5,-0.5,-1.5,nt
COc1cc(NCCCC(C)N)c2ncccc2c1 (centres undefined),-2.0,nt,15.2*,nt,8.3
[N-]=[N+]=NC[C@H](Cc1ccccc1)N1CCN(Cc2ccccc2)CCC1=O,nt,1.0,nt,5.8,nt
COc1ccc(NC(=O)C(C)(C)Oc2ccc(Cl)cc2)cn1,nt,2.1,nt,6.5,nt
C=CCc1ccccc1OCC(O)CN1CCN(Cc2ccc3c(c2)OCO3)CC1 (centres undefined),-0.7,5.6,15.7*!,10.5,0.9
CC(C)Oc1cccc(C(=O)NC(=S)N2CCN(c3ccc(C(F)(F)F)cc3[N+](=O)[O-])CC2)c1,-7.8,-7.5,-1.5,7.6,nt
O=C(NNc1c2ccccc2nc2ccccc12)c1ccc(O)cc1O,-3.9,-11.1,34.7*,-10.7,38.0*
Cc1cccc(NC(=O)C2C3C=CC(O3)C2C(=O)O)c1C (centres undefined),nt,2.6,nt,-3.7,nt
O=C(Cc1ccccc1)Nc1ccc2c(c1)CCC2,0.0,-0.6,0.3,-0.2,nt
N#Cc1c(-c2ccco2)cc(-c2ccccc2)[nH]c1=O,nt,-3.7,22.4*,0.1,12.1
CC1=C(C(=O)Nc2ccc(CC(=O)NCc3ccc(OC(C)C)cc3)cc2)SCCO1,nt,-1.5,nt,6.1,nt
CCOc1ccccc1OCC(=O)OCC(=O)c1c(C)[nH]c2ccccc12,nt,-5.7,nt,-6.5,nt
COc1ccc(NC2=C(Cl)C(=O)N(c3ccccc3)C2=O)c(OC)c1,-0.3,2.1,24.8*,-1.0,7.1
COc1ccc(OC)c(S(=O)(=O)N2CCC(C(=O)NCc3ccncc3)CC2)c1,nt,-1.9,nt,-1.5,nt
N#Cc1c(NC(=O)c2ccccc2Cl)n(Cc2ccccc2)c2nc3ccccc3nc12,4.3,-4.9,37.9*,-6.4,46.7*
Cc1ccc(NC(=O)CSC2=C(C#N)C(c3ccco3)C3=C(CCCC3=O)N2)cc1 (centres undefined),0.5,5.0,3.9,2.1,nt
O=C1NN(c2ccc(Cl)c(Cl)c2)C(=O)/C1=C/c1cccc(OC(=O)c2cccs2)c1,1.6,-12.2,19.2*,4.2,7.1
COc1ccc([N+](=O)[O-])c(S(=O)(=O)c2ccccc2)n1,nt,0.8,15.0*,2.3,17.2*
Cc1ccc(S(=O)(=O)CCC(=O)c2ccc(O)cc2O)cc1,2.1,-1.5,15.8*,-0.4,20.7*
COc1ccc(-c2cnnn2-c2ccc(NC(=O)c3ccc(S(=O)(=O)N4CCCCC4)cc3)cc2)cc1,-0.4,-36.0,-6.5,-48.3,nt
Cc1[nH]c2ccccc2c1CCNC(=O)c1ccc2c(c1[N+](=O)[O-])C(=O)c1ccccc1C2=O,35.2,-7.2,10.3,3.9,nt
Cc1c(Br)c(=O)oc2c(Br)c(O)ccc12,-2.3,-0.9,5.6,-4.7,nt
O=C(CCS(=O)(=O)Cc1ccccc1)N1CCN(c2ccc([N+](=O)[O-])cc2)CC1,-2.1,1.7,-0.4,13.9,nt
O=C(N/N=C/c1c(Cl)nc2ccccn2c1=O)c1cccnc1,nt,1.2,16.7*,0.1,8.6
SMILES,DTT redox prof,LYPLA1 counter,p97 inhibitor,LYPLA2 counter,p97 inh conf
CCOc1ccc2oc(C(=O)OC(C(=O)NC(N)=O)C(C)C)c(C)c2c1 (centres undefined),nt,-0.1,-1.4,3.2,nt
COc1ccc(C(C)=O)cc1COC(=O)c1ccc(N)c([N+](=O)[O-])c1,-1.0,3.1,18.0*,2.9,22.4*
CCOc1ccccc1Nc1nnc(SC(C)C(=O)Nc2nc(-c3ccccc3)cs2)s1 (centres undefined),-0.1,-2.7,3.1,1.6,nt
O=C(Nc1ccc(Cl)cn1)C1C(c2ccccc2)C1(Cl)Cl (centres undefined),-0.6,-3.6,16.7*,5.4,23.1*
CCn1c2ccccc2c2cc(NC(=O)CSc3nccc(=O)[nH]3)ccc21,-0.2,0.9,20.0*,-1.6,29.1*
O=C(NNC(=S)NC(=O)c1cccnc1)c1ccc(F)cc1,nt,2.3,15.2*,1.9,8.7
COC(=O)C1=C(C)NC(C)=C(C(=O)OC)C1c1cn(-c2ccccc2)nc1-c1ccco1,-0.2,3.1,6.8,-1.0,nt
O=C(COc1ccc(Cl)cc1Cl)N/N=C/c1ccc(OC2OC(CO)C(O)C(O)C2O)cc1 (centres undefined),nt,-11.4,6.6,6.6,nt
O=C(CCc1ccccc1)NC(c1cccs1)c1cc(Cl)c2cccnc2c1O (centres undefined),-9.2,nt,19.4*,nt,8.4
COc1ccc(CCNC(=O)CCOc2ccc(C)cc2)cc1OC,nt,2.3,nt,1.8,nt
CCN(CC)/C(=N\S(=O)(=O)c1ccc(F)cc1)c1ccccc1,nt,1.7,nt,-1.5,nt
CC(=O)Nc1sc(N/N=C\c2ccc(O)cc2)nc1-c1cccs1,nt,-2.1,16.3*,-0.2,23.1*
O=C(CC1CCCC1)Nc1ccc2c(c1)CCC2,0.8,2.0,46.2*,2.1,4.1
COc1cc2c(cc1OC)C(C)N(C(=O)c1cccs1)CC2 (centres undefined),-3.2,-2.1,15.6*,-4.8,20.5*
Cc1c(C(=O)c2no[n+]([O-])c2C(=O)c2cnn(C)c2C)cnn1C,2.9,-0.5,33.8*,5.5,36.2*
O=C(c1ccoc1)N1CCCC(N2CCN(c3cccc(C(F)(F)F)c3)CC2)C1 (centres undefined),nt,7.7,nt,17.1,nt
Cc1[nH]c2ccccc2c1C(=O)COC(=O)CCS(=O)(=O)c1ccccc1Cl,0.0,-1.9,26.7*,0.3,30.0*
CN(Cc1ccccc1)C(=O)CC(c1ccccc1)c1cc(Cl)ccc1O (centres undefined),-7.4,-6.8,-3.2,-8.2,nt
O=C(NCc1nc2ccccc2[nH]1)C1=C[C@@H](C2CCCCC2)C[C@@H](OCCCCO)O1,nt,-3.6,nt,-4.5,nt
c1ccc(Cn2nnc3c(N4CCCCCC4)ncnc32)cc1,-0.1,1.0,19.7*,-1.6,0.8
CN(C)c1ccc(C2CC(c3ccccc3)=Nc3nc(-c4ccccc4)cn32)cc1 (centres undefined),0.0,nt,9.7,nt,nt
O=C(NC1CCCC1)c1sc(=S)n2c1[nH]c(=O)c1ccccc12,1.7,1.5,11.5,-5.1,nt
CCN1CCc2c(sc(N)c2C#N)C1,0.7,2.3,2.3,-3.1,nt
CCc1nnc(NC(=O)CCc2ccccc2OC)s1,nt,-2.1,nt,4.6,nt
CSc1c(CC(=O)NCCO)n(C)c2ccccc12,2.9,1.7,17.0*,6.2,0.2
O=C(COC(=O)/C=C/c1ccc2c(c1)OCO2)NCc1ccccc1,nt,-3.6,nt,0.6,nt
O=C1C=C(c2ccc(Cl)nc2)C[C@@H](c2ccc3c(c2)OCO3)C1,nt,3.0,nt,13.3,nt
COc1ccc2nc(C)cc(SCC(=O)NNC(=O)COc3ccccc3)c2c1,-1.1,0.5,15.3*,3.0,9.7
CCOc1ccc(NC(=S)NC(=O)c2c(Cl)cnn2CC)c([N+](=O)[O-])c1,-0.1,0.5,1.3,-2.8,nt
O=C1CCCC/C1=C\Nc1ccc(O)cc1,-1.9,5.5,21.2*,8.6,7.4
